From PubChem BioAssay
Rows were chosen to be rich in hits. Some 11% of all compounds tested hit in one or more screens of this group.
L3MBTL1 block = inhibitors of human L3MBTL1; Q9Y468; AlphaScreen L3MBTL1–H3K9me1 peptide binding; Potency, µM (highest dose often 57.1 µM), for the others: at the top dose activity, negative = inhibition, actives largely listed as inhibitors; 230,000 compounds, 0.66% hits; AID 485360; further: potency means the concentration at half of the fitted maximal effect; on the % scale 0 is the no-effect control and ±100 the full control effect; nearly all actives have a fitted effect of over 60% in size
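L3MBTL1 50 nM + b-AHA-H3(1-15)K9me1 75 nM, 30 min RT; compound added, 30 min RT; streptavidin donor/Ni-chelate acceptor beads 10 ug/mL each final, 30 min RT dark; AlphaScreen read.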
JMJD2A Tudor = JMJD2A Tudor domain (human) inhibition. O75164. AlphaScreen JMJD2A-Tudor / H3K4me3 peptide binding. Potency, µM (top dose mostly 114 µM), for inactives: at the top dose activity change, negative = inhibition, most hits filed as inhibitors. 390,000 compounds, 4.4% hits. AID 504339; further: potency means the concentration at half of the fitted maximal effect; on the % scale 0 is the no-effect control and ±100 the full control effect; nearly all actives have a fitted effect of over 50% in size
Target sequence (O75164 whole entry, looked up, the tested form may be a part): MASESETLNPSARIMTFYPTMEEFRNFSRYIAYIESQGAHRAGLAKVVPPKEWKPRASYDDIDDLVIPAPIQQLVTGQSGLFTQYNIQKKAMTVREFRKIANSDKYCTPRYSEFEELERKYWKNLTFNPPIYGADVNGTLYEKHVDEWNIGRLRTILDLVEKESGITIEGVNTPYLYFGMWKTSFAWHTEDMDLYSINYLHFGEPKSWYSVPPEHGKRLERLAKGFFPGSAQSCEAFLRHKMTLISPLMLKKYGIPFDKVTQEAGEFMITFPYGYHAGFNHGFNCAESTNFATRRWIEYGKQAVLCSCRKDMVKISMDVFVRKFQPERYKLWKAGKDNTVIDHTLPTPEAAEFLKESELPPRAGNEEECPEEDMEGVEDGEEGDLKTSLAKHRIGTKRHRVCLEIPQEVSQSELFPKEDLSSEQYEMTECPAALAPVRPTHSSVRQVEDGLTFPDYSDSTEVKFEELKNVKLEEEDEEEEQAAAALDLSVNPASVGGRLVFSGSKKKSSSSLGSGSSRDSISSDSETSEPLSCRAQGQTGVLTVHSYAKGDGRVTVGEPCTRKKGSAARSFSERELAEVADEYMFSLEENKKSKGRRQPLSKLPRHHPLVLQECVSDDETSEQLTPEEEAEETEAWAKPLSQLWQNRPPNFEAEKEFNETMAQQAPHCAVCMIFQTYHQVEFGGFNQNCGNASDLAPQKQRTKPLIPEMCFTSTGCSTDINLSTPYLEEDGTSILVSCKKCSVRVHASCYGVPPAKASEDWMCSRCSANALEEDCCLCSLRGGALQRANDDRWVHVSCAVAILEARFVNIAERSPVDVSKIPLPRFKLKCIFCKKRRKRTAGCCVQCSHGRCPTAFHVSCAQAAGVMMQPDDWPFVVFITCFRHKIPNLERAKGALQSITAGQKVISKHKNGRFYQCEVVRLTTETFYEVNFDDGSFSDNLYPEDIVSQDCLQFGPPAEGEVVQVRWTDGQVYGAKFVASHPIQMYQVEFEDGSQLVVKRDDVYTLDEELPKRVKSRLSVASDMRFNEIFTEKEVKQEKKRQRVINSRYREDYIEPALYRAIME
PI5P4Ka inh = blocks human PI5P4K alpha kinase activity | P48426 | max response, % | 330,000 compounds, 1.2% hits | PI5P4Kalpha enzyme, ADP-Glo luminescence, 60 min; active compounds read low | AID 652105; active means max response of -50% or lower; inconclusive means between -30% and -50%; inactive means -30% or higher; further: value at the top dose of about 77 µM; on the % scale 0 is the no-effect control and ±100 the full control effect
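ADP-Glo luminescence end-point after a 60 min room-temperature kinase reaction. PI5P4Kalpha and substrate in HEPES pH 7.4 buffer with EGTA, 0.1% CHAPS and 5% DMSO; ATP at 5 microM final.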
G9a block = blocks human histone lysine methyltransferase G9a | G9a H3K9 monomethylation, AlphaScreen, 2 h | Potency, µM (series often up to 102 µM), inactives show at the top dose activity, negative = inhibition, actives largely listed as inhibitors | Q96KQ7 | 350,000 compounds, 8.8% hits; further: potency means the concentration at half of the fitted maximal effect; on the % scale 0 is the no-effect control and ±100 the full control effect; nearly all actives have a fitted effect of over 75% in size
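G9a (20 nM) was preincubated 15 min with compound, then reacted 2 h at room temperature with 500 nM biotin-H3K9 peptide and 20 µM SAM. Monomethyl-H3K9 detected by AlphaScreen using anti-H3K9me1 antibody.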
HP1b chromo inh = blocks HP1-beta chromodomain binding to methylated histone tails; P83916; AlphaScreen HP1-beta / biotin-H3K9me3 peptide binding; Potency, µM (doses to about 114 µM), inactives show top-dose activity change, negative = inhibition, usual class: inhibitors; 390,000 compounds, 0.56% hits; AID 540317; further: potency means the concentration at half of the fitted maximal effect; nearly all actives have a fitted effect of over 70% in size
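HP1-beta protein (50 nM final) preincubated 30 min at room temperature with biotinylated H3(1-18)K9me3 peptide (50 nM) in PBS pH 7.4, 0.01% Tween-20, then compound added for 30 min. AlphaScreen streptavidin donor/nickel chelate acceptor beads (10 ug/mL final), 30 min dark, luminescence read.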
BAZ2B inh = blocks human BAZ2B; Q9UIF8; AlphaScreen BAZ2B-H3K14Ac peptide displacement; Potency, µM (highest dose often 114 µM), for inactives: top-dose activity change, negative = inhibition, most hits filed as inhibitors; 360,000 compounds, 4.4% hits; AID 504333; further: potency means the concentration at half of the fitted maximal effect; on the % scale 0 is the no-effect control and ±100 the full control effect; nearly all actives have a fitted effect of over 60% in size
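Complex of BAZ2B and biotin-H3K14Ac (50 nM apiece) forms over 30 min at RT, then faces library compounds up to 110 uM for another 30 min; AlphaScreen beads added, 20 min dark incubation, luminescence read.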
The depositor's hits bear a star; [ ] = remark or other dose. Unless noted, the call rests on the fitted dose curve; in most records, active means well fitted inhibition curve with a large enough effect; inconclusive means small, poorly fitted or top-dose-only effect; inactive means no such curve, though single readings can be large or run the other way.

Cn1c(=O)n(C)c2cc(N3CCOCC3)c(NC(=O)c3ccc(C(C)(C)C)cc3)cc21 was read as JMJD2A Tudor -21%, G9a block -42%[59 µM], HP1b chromo inh 11% and BAZ2B inh -13%.
Screening N#C/C(=C\C=C\c1ccccc1[N+](=O)[O-])c1nc(-c2ccc3c(c2)OCO3)cs1 returned L3MBTL1 block -7%, JMJD2A Tudor -19%, G9a block -8%[59 µM], HP1b chromo inh -14% and BAZ2B inh -8%.
c1cncc(Nc2nc(-c3cccs3)cs2)c1 was read as L3MBTL1 block -2%, JMJD2A Tudor 20µM*, G9a block inconclusive, HP1b chromo inh inconclusive and BAZ2B inh inconclusive.
COc1cc(/C=C2\S/C(=N/S(=O)(=O)c3ccc(C)cc3)NC2=O)c([N+](=O)[O-])cc1OC was read as L3MBTL1 block inconclusive, JMJD2A Tudor 6%, PI5P4Ka inh -5, G9a block inconclusive, HP1b chromo inh 21% and BAZ2B inh -37%.
CCN1C(=O)[C@H]2[C@H]3CN=C(SCc4ccccc4)N3[C@@](Cc3ccccc3)(C(=O)OC)[C@H]2C1=O was read as L3MBTL1 block -8%, JMJD2A Tudor 89µM*, PI5P4Ka inh 0 and HP1b chromo inh 21%.
Cc1ccccc1-c1nc(CS(=O)CC(=O)NC(C)CCc2ccccc2)c(C)o1 (stereo unspecified) was read as JMJD2A Tudor -31%, PI5P4Ka inh 0, G9a block 71µM*, HP1b chromo inh 20% and BAZ2B inh inconclusive.
COc1ccc(C2CC(=O)Oc3c(C(CCN4CCCC(C)C4)c4ccc(N(C)C)cc4)c(OC)cc(OC)c32)cc1 (stereo unspecified) was read as JMJD2A Tudor 14µM*, PI5P4Ka inh 9, G9a block -120%[59 µM], HP1b chromo inh 14µM* and BAZ2B inh 14µM*.
For O=C(COC(=O)/C=C/c1ccco1)Nc1ccc(F)cc1Cl the results were L3MBTL1 block -6%, JMJD2A Tudor -16%, PI5P4Ka inh -17, G9a block inconclusive, HP1b chromo inh 5% and BAZ2B inh inconclusive.
For CC(=O)Nc1ccc(S(=O)(=O)Oc2cccc(/C=C3\SC(N)=NC3=O)c2)cc1 the results were JMJD2A Tudor 25µM*, PI5P4Ka inh inconclusive, G9a block -1%[59 µM], HP1b chromo inh -1% and BAZ2B inh -31%.
CCN(CC)c1ccc(NC(=O)c2ccc(=O)[nH]c2)cc1S(=O)(=O)Nc1ccccc1OC was read as L3MBTL1 block -19%, JMJD2A Tudor inconclusive, PI5P4Ka inh inconclusive, G9a block 2.5µM* and HP1b chromo inh inconclusive.
Screening CCOC(=O)C1CCCN(CC(=O)Nc2cc(C)cc(C)c2)C1 (stereo unspecified) returned L3MBTL1 block 19%, JMJD2A Tudor -11%, PI5P4Ka inh 3, G9a block 50µM*, HP1b chromo inh 20% and BAZ2B inh -3%.
For COc1ccc(C(=O)NCCSC2CCCCC2)cc1 the results were L3MBTL1 block 11%, JMJD2A Tudor -7%, PI5P4Ka inh 3, G9a block -10%[59 µM], HP1b chromo inh 29% and BAZ2B inh -11%.
For Cc1ccc(S(=O)Cc2ccc(C(=O)NC3CCCCCC3)o2)cc1 (stereo unspecified) the results were JMJD2A Tudor -19%, G9a block -3%[59 µM] and HP1b chromo inh 90%.
Screening COc1cccc(C(c2sc3nc(C)nn3c2O)N2CCc3ccccc3C2)c1 (stereo unspecified) returned L3MBTL1 block -8%, JMJD2A Tudor 20µM*, PI5P4Ka inh inconclusive, G9a block 4µM*, HP1b chromo inh 50µM* and BAZ2B inh -1%.
CCc1nnc(NC(=O)CN2CCN(Cc3cccc(OC)c3)CC2)s1 was read as L3MBTL1 block 2%, JMJD2A Tudor -19%, PI5P4Ka inh 0, G9a block -13%, HP1b chromo inh 20% and BAZ2B inh 0%.
NC1(C(=O)O)CCCC1 was read as G9a block -33%[2.33 µM].
